Bioassay records deposited in PubChem by National Center for Advancing Translational Sciences (NCATS).
HT1080 IDH1KD tx: HT-1080 IDH1 knockdown cell toxicity (counter line); HT-1080 IDH1 knockdown viability, ATP luminescence, 48 h; Potency, µM (highest dose often 46.1 µM), for inactives: top-dose activity, negative = toxicity, most hits filed as cytotoxic; 360,000 tested, 2% active; AID 686971;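 also: 0% = DMSO wells and -100% = cell-free medium wells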
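CellTiter-Glo luminescence after 48 h compound exposure at 37 degrees C of IDH1-knockdown HT-1080 cells in 5% FBS RPMI. %Activity scaled between DMSO wells and cell-free media wells, with curves fitted and assigned curve classes.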
KB-3-1 tox: KB-3-1 parental cell cytotoxicity. KB-3-1 viability, CellTiter-Glo ATP luminescence, 72 h. Potency, µM (highest dose often 46.1 µM), most hits filed as cytotoxic. 400,000 tested, 1.4% active; also: nearly all actives have a fitted effect of over 60% in size
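72 h, 37 °C compound treatment of KB-3-1 parental cells; CellTiter-Glo added, 10 min, luminescence read. Data corrected against DMSO-only plates and normalized before curve fitting.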
HT1080NT lethal: kills 2HG-producing HT-1080-NT fibrosarcoma cells. HT-1080-NT fibrosarcoma viability, CellTiter-Glo ATP luminescence, 48 h. Potency, µM (top dose mostly 46.1 µM), for inactives: top-dose activity, negative = less viability, hits mostly cytotoxic. 360,000 tested, 1.6% active. AID 686970;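 also: NT is the 2HG producing partner of a matched IDH1 knockdown line; 0% = DMSO-treated cells and -100% = media-only wells without cells; nearly all actives have a fitted effect of over 55% in size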
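750 cells/well, RPMI + 5% FBS; 2 h settle, compound pin-transfer, 48 h at 37 degrees C. CellTiter-Glo 10 min RT, luminescence. Normalized to DMSO and media-only wells.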
KB-V1 MDR tox: kills drug-selected multidrug resistant KB-V1 cells | KB-V1 MDR cells viability, CellTiter-Glo, 72 h | 400,000 tested, 3.4% active | Potency, µM (titrated, usually from 46.1 µM), actives largely listed as cytotoxic; also: nearly all actives have a fitted effect of over 60% in size
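Potencies derive from concentration-effect curves fitted to normalized luminescence (CellTiter-Glo) of KB-V1 cells treated for 72 h at 37 degrees C in phenol-red-free DMEM containing 10% FBS.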
Starred values were filed as active, the others as inactive; i = inactive; ? = inconclusive; . = not tested or not shown; ! = not active in a repeat; [ ] = remark or other dose. A selection: hits, their analogues and other compounds. The true share with any hit is near 5.7%. Calls follow the shape of the dose curve; as a rule, active = well fitted curve in the direction sought with a large enough effect; inconclusive = small, poorly fitted or top-dose-only effect, or another doubt; inactive = no such curve, though single readings can be large; an effect the other way counts as inactive or inconclusive. Unless noted, % is scaled to controls: 0 for no effect and ±100 for the full control effect; potency is read from the fitted curve at half-maximal effect.

SMILES | HT1080 IDH1KD tx | KB-3-1 tox | HT1080NT lethal | KB-V1 MDR tox
COc1ccc(C)cc1NC(=O)Cn1cc(S(=O)(=O)Cc2ccccc2Cl)c2ccccc21 | . | ? | . | i
COc1cc(OC)c(N(C)C(=O)Nc2cn(CC(C)C)c(=O)c3ccccc23)cc1Cl | . | i | . | i
Cc1cc(/C=C2\Sc3ccccc3N2C)cc(C)[n+]1CC1CCCO1 (configuration not stated) | ? | 0.651µM* | 9.2µM* | i
CCOc1ccc(C(=O)N2CCN(Cc3cc(=O)n4nc(-c5ccccc5Cl)sc4n3)CC2)cc1 | . | i | . | i
OCC1OC(n2cnc3c(NCc4ccco4)ncnc32)C(O)C1O (configuration not stated) | 11.6µM* | 13µM*! | 11.6µM* | ?
CC1=C(C(=O)NCc2ccccc2F)C2(CCCCC2)OC1=O | . | i | . | i
CCc1ccc(Nc2ccc(S(=O)(=O)N3CCOCC3)cc2[N+](=O)[O-])cc1 | 0.9% | i | -3.3% | 23.1µM*
O=c1cc(CN2CCN(C/C=C/c3ccccc3)CC2)c2cc(O)ccc2o1 | ? | ? | 25.9µM* | ?
Cc1ccc2c(c1)ncc[n+]2CC(=O)c1ccc(Cl)cc1Cl | . | i | . | i
CCSc1nc2n(n1)C(c1ccc(CC)cc1)C(C(=O)Nc1ccccc1OC)=C(C)N2 (configuration not stated) | . | i | . | i
COc1ccc(N2Cc3cccc(C(=O)Nc4cccc(F)c4)c3C2=O)cc1 | . | i | . | i
Cc1cccc(NC(=O)c2cccc(Cn3cc(Br)c([N+](=O)[O-])n3)c2)c1C | -10.9% | ? | -27.1% | 11.6µM*
Cc1cn(C)c(CC(=O)Nc2cccc(Cl)c2C)c1C(=O)O | . | i | . | i
Cc1ccc(CC(=O)Nc2ccc(Cl)cn2)cc1 | 9.3% | i | 12.0% | i
CCN(C(=O)CSc1nc2ccccc2n1CC(=O)Nc1cccc(C#N)c1)c1ccccc1 | . | i | . | i
Cc1nc2ncnn2c(C)c1CCC(=O)N1CCN(c2ccccc2)CC1 | . | i | . | i
Cc1cc(C)c2c(c1)cc(C)c1nnc(SCC(=O)N3CCCc4ccccc43)n12 | 5.0% | i | 15.5% | ?
COc1cc(C(=O)NCCC(=O)NC2CCCc3ccccc32)cc(OC)c1OC (configuration not stated) | -6.8% | i | 4.0% | i
COc1cc(C(C)=O)ccc1Oc1ncnc2c1cnn2-c1ccc(C)c(C)c1 | 7.4% | i | 0.0% | i
Cc1cc(C)nc(-n2nc(C)cc2NC(=O)CN2CCc3ccccc3C2)n1 | 1.58µM* | i | ? | ?
COc1nc(Cl)cn(-c2ccc(C)cc2)c1=O | 5.2% | i | 9.0% | i
CCOC(=O)CSc1nc(C2CC2)cc(-c2ccc(Cl)cc2)c1C#N | 3.0% | i | 5.8% | 20.6µM*
Oc1ccccc1-c1cc(-c2ccc(F)cc2)n[nH]1 | 18.4µM* | ? | ? | ?
CCNC(=O)C1(C)CCCN(Cc2csc(-c3ccccc3)n2)C1 (configuration not stated) | ? | i | ? | i
Cc1ccc(OCC(O)CNS(=O)(=O)c2ccccc2C(=O)O)cc1 (configuration not stated) | 17.1% | i | 13.0% | i
SMILES | HT1080 IDH1KD tx | KB-3-1 tox | HT1080NT lethal | KB-V1 MDR tox
O=C(/C=C/c1ccc(Cl)cc1)N1CCN(c2ccc([N+](=O)[O-])c(N3CCOCC3)c2)CC1 | 5.3% | ? | 8.6% | 2.31µM*
O=C(NNc1cc(C(F)(F)F)nc2ccccc12)Nc1cccc(Cl)c1 | 20.6µM* | i | ? | i
COc1cc(C(C(=O)NC2CCCC2)N(Cc2ccco2)C(=O)c2snc(C(N)=O)c2N)cc(OC)c1OC (configuration not stated) | 12.4% | i | 15.4% | ?
C/C(=N\Nc1ncnc2sc(C)c(C)c12)c1ccccn1 | 0.517µM* | ? | 0.92µM* | ?
COc1ccc(N2C(N)=NC(N)=NC2(C)C)cc1 | 8.2µM* | ? | 9.2µM* | i
CCCCOc1ccc(S(=O)(=O)Nc2ccc(-c3ccc(N4CCCCC4)nn3)cc2)cc1 | . | i | . | i
Cc1ccc2c(c1)c1c(n2CC(O)CN2CCCCCC2)CCCC1 (configuration not stated) | ? | i | ? | i
Cc1cc(C)cc(N(C(=O)c2nsc(Cl)c2Cl)C(C(=O)NC2CCCC2)c2ccc(O)cc2)c1 (configuration not stated) | ? | i | -18.1% | 18.4µM*
COc1cc(C(C(=O)NC2CCCCC2)N(C(=O)Cc2c[nH]c3ccccc23)c2ccc(C)cc2)cc(OC)c1OC (configuration not stated) | -10.7% | ? | -4.5% | 23.1µM*
COc1ccc(C2C(=O)N(C3CCCCC3)CC(=O)N2Cc2ccco2)cc1 (configuration not stated) | -21.6% | i | -3.5%[9.24 µM] | i
Cc1ccc(C2CC(=O)n3nc(-c4ccc(F)cc4)nc3S2)cc1 (configuration not stated) | . | ? | . | i
Cc1ccc2cc(C(c3nnnn3CC3CCCO3)N3CCCC4(CCCCC4)C3)c(=O)[nH]c2c1 (configuration not stated) | 5.7% | i | 5.0% | 14.6µM*
O=C(Nc1ccccc1)c1snc2c(=O)[nH]cnc12 | 10.1% | ? | 10.8% | 4.11µM*
FC(F)(F)c1cccc(Cn2nnnc2-c2cccc(C(F)(F)F)c2)c1 | -25.1% | i | -9.0% | 14.6µM*
CCN(CC)S(=O)(=O)c1nnc(NC(=O)COc2ccc(C)cc2)s1 | . | i | . | i
O=S(=O)(Cc1ccccc1)N1CCN(c2nc(-c3cccs3)nc3ccccc23)CC1 | 4.4% | . | 17.7% | .
Clc1ccc(OCCCN2CCc3ccccc3C2)c(Br)c1 | -10.4% | i | -22.5% | i
COc1cccc(/C=N/Nc2ccc(C(=O)O)cc2)c1O | 20.6µM* | 16.4µM* | 18.4µM* | ?
CC(=O)c1ccc2c(c1)C1C=CCC1C(c1ccc(S(=O)(=O)N3CCOCC3)cc1)N2 (configuration not stated) | -20.6% | i | -12.6% | ?
COc1ccc(C(=O)O/N=C(\N)Cc2ccc(Cl)cc2)cc1OC | ? | ? | 14.6µM* | ?
CCN(CC)S(=O)(=O)c1cccc(C(=O)Nc2ccc(Cl)cn2)c1 | -18.1% | ? | 1.5% | 11.6µM*
OC(CNc1ccccc1)COc1ccc(OCC(O)CNc2ccccc2)cc1 (configuration not stated) | 20.6µM* | ? | 20.6µM* | ?
COc1cc(C(=O)NC(=S)N(CCc2ccccc2)CCc2ccccc2)cc(OC)c1OC | ? | ? | -7.5% | 2.31µM*
CCOC(=O)c1cnc(-n2nc(C)cc2C)nc1NC | ? | i | 7.08µM* | ?
O=C(N[C@@H](Cc1ccccc1)C(=O)NC1CCCCC1)c1ccco1 | 0.4% | i | -1.3% | 13µM*
COc1ccc(/C=N\NC(=O)c2ccc(-c3ccccc3)cc2)c(OC)c1OC | 6.9% | i | -8.0% | i
Cc1ccc(C(c2sc3nc(-c4ccco4)nn3c2O)N2CCN(Cc3ccccc3)CC2)cc1 (configuration not stated) | . | i | . | i
CC1CN(c2ccc([N+](=O)[O-])cc2C#N)CC(C)O1 (configuration not stated) | 11.0% | i | 9.8% | ?
